Potency data for 40 compounds are collected here from PubChem BioAssay (Tox21).

“And” between values parts separate entries of the source, which are not always exact repeats. Equal entries are not always repeated. Inconclusive results are not listed. The source made the active and inactive calls. Calls come from the whole dose curve; as a rule, active = well fitted inhibition curve with a large enough effect in the repeat runs; inconclusive = weak or mixed curves; inactive = no such curve, though single readings can be large or run the other way.
Potency is the fitted concentration of half-maximal effect.

Cytochrome P450 2C19 (Homo sapiens), sequence (P33261 whole entry, looked up): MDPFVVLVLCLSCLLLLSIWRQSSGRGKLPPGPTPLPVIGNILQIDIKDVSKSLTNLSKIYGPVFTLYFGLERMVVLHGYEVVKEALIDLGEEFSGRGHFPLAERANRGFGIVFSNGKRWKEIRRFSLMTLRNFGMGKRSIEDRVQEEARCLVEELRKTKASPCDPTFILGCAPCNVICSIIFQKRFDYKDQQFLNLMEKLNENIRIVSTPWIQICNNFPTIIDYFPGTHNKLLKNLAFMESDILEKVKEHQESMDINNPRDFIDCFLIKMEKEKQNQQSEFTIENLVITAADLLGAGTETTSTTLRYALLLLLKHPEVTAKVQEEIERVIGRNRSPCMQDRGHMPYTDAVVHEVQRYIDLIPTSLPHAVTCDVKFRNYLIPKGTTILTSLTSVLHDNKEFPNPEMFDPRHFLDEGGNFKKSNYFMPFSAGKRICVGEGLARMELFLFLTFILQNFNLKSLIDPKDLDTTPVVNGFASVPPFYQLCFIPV

The assay concerns the target Cytochrome P450 2C19 (Homo sapiens) (UniProt P33261). Nature of the assay: Cytochrome P450 Family 2 Subfamily C Member 19 (CYP2C19) small molecule antagonists: luciferase reporter qHTS assay (AID 1671197). Note: nearly all actives have a fitted effect of over 65% in size. The following applies: P450-Glo CYP2C19 enzyme, luciferin luminescence, 1 h; series mostly up to 52.9 µM. An excerpt: National Center for Advancing Translational Sciences [NCATS]
U.S. Environmental Protection Agency [EPA]
National Institutes of Environmental Health Sciences [NIEHS]
National Toxicology Program [NTP]
U.S. Food and Drug Administration [FDA]
Cytochrome P450 (CYP) enzymes are membrane-bound hemeproteins that play a key role in metabolism of drugs and xenobiotics. Evaluation of the effect of chemicals on CYP isozymes is useful to minimize the adverse drug reactions and toxicities in drug development process. Tox21 chemicals were tested for their effect on CYP enzyme activities by using P450-Glo (TM) screening systems (Promega Corporation, Madison, WI). These systems provide a luminescent method containing proluciferin substrates and are converted to luciferin products by CYP isozymes. The luciferin products formed are detected with a luciferin detection reagent, and the amount of light produced is proportional to CYP activity. P450-Glo (TM) CYP2C19 screening system (Catalog. No. V9880) was used to detect the compounds that interfere in CYP2C19 activity. The positive control compound used for CYP2C19 assay is ketoconazole (Sigma-Aldrich, St. Louis, MO).
Tox21 Assay Protocol Summary:
Two ul of enzyme-substrate mix was dispensed into medium binding white/solid 1536-well plates (Greiner Bio-One North America Inc., Monroe, NC) using a BioRaptr Flying Reagent Dispenser (FRD, Beckman Coulter, Brea, CA). Compounds dissolved in DMSO and positive control (ketoconazole) were transferred to the assay plates at 23 nl using a Pintool station (Wako, San Diego, CA). The assay plates were incubated at room temperature for 10 min. Then 2 ul of NADPH regeneration solution was added to each well of the assay plates using an FRD and incubated at 37C for 1 h. The reaction was stopped by adding 4 ul of detection reagent using an FRD and after 20 min incubation at room temperature the luminescence signal was measured using a ViewLux plate reader (Perkin Elmer, Shelton, CT). Data were expressed as relative luminescence units.
As to `Cc1cc2c(cc1C(F)(F)F)N(C(=O)Nc1ccc(Oc3cccnc3C)nc1)CC2`, the Potency is 28.7 µM (active).
As for `CC[C@H]1O[C@]2(CC[C@@H]1C)C[C@@H]1C[C@@H](C/C=C(\C)C[C@@H](C)/C=C/C=C3\CO[C@@H]4[C@H](O)C(C)=C[C@@H](C(=O)O1)[C@]34O)O2`, the Potency was 19.8 µM (active).
For `C[n+]1cc2c3c(ccc2c2ccc4cc5c(cc4c21)OCO5)OCO3`, the Potency is 1.07 µM (active).
For `CC(C)CCCCCCCCCCCCCCC(=O)O`, the Potency entry was “inactive”.
Take `CCCCCCCCn1sc(Cl)c(Cl)c1=O`: the Potency was 6.33 µM (active).
The result for `Oc1cccc2cc3cccc(O)c3c(O)c12` reads 35.7 µM (active); that for `CCOC(=O)c1nc(C(Cl)(Cl)Cl)n(-c2ccc(Cl)cc2Cl)n1`, 5.03 µM (active); that for `ON=C1CCCC1`, 32.8 µM (active).
As to `O=S1(=O)CC(Cl)(Cl)C(Cl)(Cl)C1`, the Potency is 35.6 µM (active).
Consider `CO[Si](CCCNc1ccccc1)(OC)OC`, for which the Potency result was “inactive”.
The result for `CNCc1cc(F)ccc1Oc1ccc(Cl)c(Cl)c1` reads 2.52 µM (active); that for `Cc1[nH]cnc1C[C@H]1CCc2c(C)c3ccccc3n2C1=O`, 1.95 µM (active).
Consider `CCCC(c1cc(C(C)(C)C)c(O)cc1C)c1cc(C(C)(C)C)c(O)cc1C`, for which the Potency was 9.05 µM (active).
As for `O=[N+]([O-])c1ccccc1Nc1ccccc1`, the Potency was 19.9 µM (active).
Turning to `Nc1ccc2c3c(cccc13)-c1ccccc1-2`, the Potency was 18 µM (active).
The result for `O=C(c1ccc(O)cc1O)c1ccc(O)cc1O` reads 28.3 µM (active) and 22.4 µM (active); that for `Cc1cc(N)c(S(=O)(=O)O)cc1Cl`, “inactive”.
In the case of `Clc1ccc(C(Cn2ccnc2)OCc2ccc(Sc3ccccc3)cc2)c(Cl)c1` (stereo not given), the Potency is 2.75 µM (active).
With `NNc1nc(-c2ccccc2)cs1`, the Potency was 9.19 µM (active).
As for `CCN1/C(=C/C=C/c2sc3ccccc3[n+]2CC)Sc2ccccc21`, the Potency was 19 µM (active).
For the compound `COc1ccc(-c2ccc3cc(C(=O)O)ccc3c2)cc1C12CC3CC(CC(C3)C1)C2`, the Potency result was “inactive”.
On to `O=C(O)c1c(Cl)cccc1Cl`, for which the Potency is 34.9 µM (active).
As to `O=[N+]([O-])c1cc(Cl)c(Cl)c(Cl)c1Cl`, the Potency was 39.8 µM (active).
The entry for `CN1CCC(Nc2ncc3ncnc(Nc4ccc(F)c(Cl)c4)c3n2)CC1` is “inactive”.
The figure for `CCCCCCCCCCn1cc[n+](CCCCCCCCCC)c1C` is 35.6 µM (active).
As for `Cc1cc(=O)oc2cc(N(C)C)ccc12`, the Potency was 79.6 µM (active).
The figure for `O=C1CCCCCN1SSN1CCCCCC1=O` is 35.6 µM (active).
On to `O=C(OCC(COC(=O)c1ccccc1)(COC(=O)c1ccccc1)COC(=O)c1ccccc1)c1ccccc1`, for which the Potency is 3.55 µM (active).
`CSc1ccc2c(c1)C(N1CCN(C)CC1)Cc1ccccc1S2` (stereo not given): the Potency was 34.7 µM (active).
On to `CCCCCCCCCCC=O`, for which the Potency entry is “inactive”.
The entry for `C[C@H]1[C@H]2CC[C@H]3[C@@H]4CC=C5C[C@@H](N(C)C)CC[C@]5(C)[C@H]4CC[C@]23CN1C` is “inactive”; for `CCOC(=O)O[C@]1(C(=O)OCCl)CC[C@H]2[C@@H]3CCC4=CC(=O)C=C[C@]4(C)[C@H]3[C@@H](O)C[C@@]21C` it is “inactive”.
`Cc1cc(CCN2CCN(c3nsc4ccccc34)CC2)cc2c1NC(=O)CC2(C)C`: the Potency is 71 µM (active).
The result for `CCCN(CCC)C(=O)C(CCC(=O)OCCCN1CCN(CCOC(=O)Cc2c(C)n(C(=O)c3ccc(Cl)cc3)c3ccc(OC)cc23)CC1)NC(=O)c1ccccc1` (stereo not given) reads 8.71 µM (active); that for `CN(C)c1ccc(C2(c3ccc(N(C)C)cc3)OC(=O)c3cc(N(C)C)ccc32)cc1`, 1.41 µM (active).
The result for `O=C(N/N=C/c1ccccc1O)c1ccncc1` reads 4.9 µM (active).
The result for `OCCN1CCN(CC/C=C2/c3ccccc3Sc3ccc(C(F)(F)F)cc32)CC1` reads 34.7 µM (active).
As for `Cc1cc(C2CCCCC2)n(O)c(=O)c1`, the Potency entry is “inactive”.
As for `CCOC(=O)/C=C(C)/C=C/C=C(C)/C=C/c1c(C)cc(OC)c(C)c1C`, the Potency is 11 µM (active).
As for `CCCCCCCCCCCC(=O)NCCCN(C)C`, the Potency was 20 µM (active).
